SARS 3CLpro inh – SARS-CoV 3CLpro protease inhibition; 0.14% of 290,000 active; inhibition, % at 6 µM; recombinant SARS-CoV 3CLpro, quenched FRET peptide cleavage; P0C6X7; AID 1706; in the data active = inhibition above about 12%
PrP UTR inh – suppresses PrP 5' UTR mRNA reporter expression. cell-based PrP 5' UTR mRNA reporter, plate reader. inhibition, % (concentration not given with the values). 0.35% of 340,000 active. AID 488862; in the data active = inhibition above about 52%; note: 0 = median of the neutral control wells
SSB-PriA inh – K. pneumoniae PriA-SSBct interaction inhibition | AID 1272365 | 0.6% of 430,000 active | AlphaScreen SSBct-PriA binding, biotinylated peptide | inhibition, % at 33 µM; in the data active = inhibition mostly above about 37%, no sharp cut-off; inactive = mostly below about 20%;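 note: plate controls were negative control peptide for no effect and reference peptide for full effect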
PrPC TRFRET – inhibitors of human cell surface prion protein PrPC. P04156. TR-FRET read-out. inhibition, % at 13.8 µM. 0.43% of 370,000 active. AID 720596; in the data active = inhibition above about 24%; note: 0% = median of the test wells and 100% = reference compound wells
BJeLR lethal – BJeLR cell viability loss; inhibition, % (test concentration not listed); 0.17% of 300,000 active; BJeLR (HRASV12) viability, CellTiter-Glo ATP luminescence, 48 h; AID 1554; in the data active = inhibition above about 50%
The depositor's hits bear a star; i = inactive; . = no result shown; ! = not active in a repeat. Sampled rows, rich in hits. Any-hit rate of the full collection: about 1.2%.

SMILES | SARS 3CLpro inh | PrP UTR inh | SSB-PriA inh | PrPC TRFRET | BJeLR lethal
CCCCc1c(C)c(C#N)c2nc3ccccc3n2c1Cl | 5 | . | . | . | 128*
Cc1cc(N)n(-c2nc(-c3ccccc3)cc(=O)[nH]2)n1 | . | . | 53*! | . | .
Brc1ccc(/C=N\N=C/c2ccc(Br)cc2)cc1 | . | . | -8 | . | .
O=C(O)CCNc1cc(N2CCN(C(=O)c3ccco3)CC2)c2noc3c2c1C(=O)c1ccccc1-3 | -5 | -5 | 54* | -116 | 7
CS(=O)(=O)c1ccc(N2CCC(Cc3ccccc3)CC2)c([N+](=O)[O-])c1 | . | . | 41* | . | .
O=C(Nc1nc2ccccc2[nH]1)c1ccc(OC(F)F)cc1 | 3 | -61 | 5 | -8 | 8
COc1ccc(C(C(=O)NC2CCCC2)N(C(=O)c2snc(-c3ccc(F)cc3)c2N)c2ccc(F)cc2)cc1 (stereo not given) | 4 | -1 | -7 | 2 | 6
Cc1occc1C(=O)n1cnc2ccccc21 | -7 | . | . | . | -21
CCN1CCN(C(=O)c2cc3c(OC)c(OC)c(OC)cc3[nH]2)CC1 | 4 | -18 | 64* | 2 | 0
COCCN=c1scc(-c2cc(OC)c(OC)c(OC)c2)n1/N=C/c1c(C)[nH]c2ccccc12 | -1 | 7 | . | 2 | 0
O=C(Nc1cccc(Cl)c1)N1CCn2cccc2[C@H]1c1ccccc1F | . | . | 13 | . | .
Nc1ncnc2c1ncn2[C@@H]1O[C@H](CNCc2ccc(OCc3ccccc3)cc2)[C@@H](O)[C@H]1O | . | -16 | -14 | -7 | .
O=C1CCCC(=O)c2ncccc21 | . | . | -11 | . | .
O=C(NCc1cc(C(F)(F)F)ccc1Cl)c1cccc2c1C(=O)c1ccc(N3CCC(N4CCCCC4)CC3)cc1S2(=O)=O | . | . | . | 46* | .
Cc1cccc(Cl)c1NC(=O)N1CCCN(c2nc3ccc(Cl)cc3s2)CC1 | -1 | -16 | -5 | 5 | 2
O=C(CC(c1ccccc1)c1ccccc1)NCC1CCS(=O)(=O)C1 (stereo not given) | . | . | 7 | . | .
COC(=O)c1[nH]c2c(c1C)C(=O)CC(c1ccc(OC)c(OC)c1)C2 (stereo not given) | -8 | 6 | 12 | 3 | -2
Cc1cccc(OCC(=O)NCC2CCN(Cc3ccco3)CC2)c1 | . | . | -1 | . | .
CN(C(=O)CSc1nc(-c2ccc(F)cc2)cs1)C1CCS(=O)(=O)C1 (stereo not given) | 5 | -8 | -1 | -6 | 8
CCN(CC)C(=O)CSc1nc(COc2ccccc2)nc2ccccc12 | -1 | -6 | -17 | -6 | -10
O=c1cccnn1CCNS(=O)(=O)c1cc(C(F)(F)F)cc(C(F)(F)F)c1 | . | . | 38* | . | .
COc1ccc(OC)c(NC(=O)Nc2ccc(Nc3cc(OC)nc(C)n3)cc2)c1 | . | . | 10 | . | .
c1ccc(CSc2ccc3nnc(-c4ccccn4)n3n2)cc1 | -1 | -8 | 2 | -2 | 1
NNc1ncnc2c1cnn2-c1ccc(F)cc1 | . | . | 73* | . | .
Cc1cc(Br)cc(C)c1NC(=O)CSc1cccc2cccnc12 | . | . | 59* | . | .
SMILES | SARS 3CLpro inh | PrP UTR inh | SSB-PriA inh | PrPC TRFRET | BJeLR lethal
CCc1cccc(CC)c1NC(=O)C1SC(=Nc2ccccc2C)C(c2nc3ccccc3s2)=C1N (stereo not given) | 0 | -8 | 1 | 25* | -6
CCc1cc(=O)[nH]c(-n2nc(C)cc2NC(=O)COC)n1 | . | . | 39* | . | .
CN(C)c1ccc(C=C2C=CC=C2)cc1 | . | -67 | 41* | 6 | .
CCN(CC)c1ccc(C=NNS(=O)(=O)c2ccc(C)c([N+](=O)[O-])c2)cc1 | . | . | 39* | . | .
O=C(N1CCCC(c2nnc(-c3ccsc3)o2)C1)C1(c2cccs2)CCCC1 (stereo not given) | . | . | -9 | . | .
CCCN1CCCc2cc(CCNS(=O)(=O)c3ccc(NC(=O)C(C)C)cc3)ccc21 | . | . | 60* | . | .
Cc1nc(SCC(=O)Nc2ccccc2C(F)(F)F)cc(-c2ccccn2)n1 | . | . | -8 | . | .
CCOC(=O)Cn1c(=NC(=O)c2ccn(C)n2)sc2cc(SC)ccc21 | . | . | -8 | . | .
CN(C(=O)c1ccno1)c1nnc(-c2ccccn2)s1 | -9 | -9 | 42* | -1 | -2
O=C(NCCCn1ccnc1)C(=O)NCC1OCCN1S(=O)(=O)c1ccc(Cl)cc1 (stereo not given) | 2 | -37 | 61* | 5 | 3
Cc1c(C(=O)OCC(=O)N2CC(=O)Nc3ccccc32)oc2ccc(Br)cc12 | -1 | -28 | 7 | -8 | 68*
O=C(NC[C@@](O)(c1ccccc1)C1CC1)c1ccc(Br)o1 | . | . | -7 | . | .
O=C(CSc1ccc2nnc(-c3ccccn3)n2n1)NCc1ccco1 | -3 | -19 | 82* | -12 | -2
C[C@H](Oc1ccccc1)C(=O)NCCn1ccnc1-c1ncccn1 | . | . | 93* | . | .
COc1ccccc1OCC(=O)Nc1cc(C)nn1-c1nc2c(cnn2-c2ccc(F)cc2)c(=O)[nH]1 | . | . | -8 | . | .
Cc1ccc(S(=O)(=O)Nc2nc3ccc(S(C)(=O)=O)cc3s2)cc1 | 2 | -15 | 40* | -4 | -1
COc1ccc(Nc2ccc(S(=O)(=O)N3CCCCC3)cc2[N+](=O)[O-])cc1Cl | -6 | -7 | 49* | -8 | -1
COC(=O)Nc1ccc(S(=O)(=O)N2CCC(S(=O)(=O)c3nccn3C)CC2)cc1 | . | . | -11 | . | .

Assay outcomes from PubChem BioAssay.
